From the supplement of paper PMC10849652
About 7,900 targets were measured; listed, in parts, are those with a hit and a random draw of the rest. About 0.6% of all pairs of compound and target were hits.

Columns and labels:
Assay in all cases: log2 fold change, soluble protein after heating vs DMSO (PISA); higher = thermal stabilisation; K562 cells, 10 uM, 30 min; active = over 0.2 and 3.5 SD of the protein, either way, in both replicates (recomputed)
[1] = compound: C1COCCN1CCN2C3=CC=CC=C3N=C2NC(=O)C4=CC(=CC=C4)[N+](=O)[O-] [IRAK-1-4 Inhibitor I]
In short: (§1)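 K562 cells at 2×10^6 cells/mL were exposed to 10 μM compound for 30 min, then aliquots were heated for 3 min across 48°C-58°C, pooled, and extracted in PBS containing 0.5% NP-40 at 4°C. The supernatant after 21,000xg for 90 min was taken as soluble protein and measured by TMTpro 16plex LC-MS/MS with channel sums equalised. Thermal stability is reported relative to control samples, with values from duplicates. Fold changes are given on a log2 scale.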

[2] = compound: C=CC(=O)N1CCC[C@@H](n2nc(-c3ccc(Oc4ccccc4)cc3)c3c(N)ncnc32)C1 [ibrutinib]
In short: as §1

[3] = compound: CC(=O)c1cnc2ccc(-c3cc(Cl)c(O)c(Cl)c3)nc2c1N[C@H]1CC[C@H](CN(C)C)CC1
In short: as §1

[4] = compound: CC(C)(C)Cn1c(N)nc2ccc(-c3[nH]c(C(C)(C)C)nc3-c3ccc(F)cc3)nc21 [ralimetinib]
In short: as §1

[5] = compound: CC(C)(O)CC(=O)NCCn1ccc2ncnc(Nc3ccc(Oc4cccc(C(F)(F)F)c4)c(Cl)c3)c21
In short: as §1

[6] = compound: CC(C)C1=C2N=C(C=C(N2N=C1)NCC3=CC=CC=C3)NCCCCCCN
In short: as §1

[7] = compound: CC(C)C[C@@H](C=O)NC(=O)[C@H](CC(C)C)NC(=O)[C@H](CC(C)C)NC(=O)OCc1ccccc1
In short: as §1

[8] = compound: CC(C)N(C[C@H]1O[C@@H](n2cnc3c(N)ncnc32)[C@H](O)[C@@H]1O)[C@H]1C[C@@H](CCc2nc3cc(C(C)(C)C)ccc3[nH]2)C1 [pinometostat]
In short: as §1

[9] = compound: CC1=C(C(CC(=O)N1)C2=CC=C(C=C2)C(F)(F)F)C(=O)NC3=C(C=C4C(=C3)C=NN4)F
In short: as §1

[10] = compound: CC1=C(C2=C(C=C1)C(=O)C3=CC=CC=C3N2CCCN)C
In short: as §1

Chain of UniProt P17844 (P17844 whole entry, looked up): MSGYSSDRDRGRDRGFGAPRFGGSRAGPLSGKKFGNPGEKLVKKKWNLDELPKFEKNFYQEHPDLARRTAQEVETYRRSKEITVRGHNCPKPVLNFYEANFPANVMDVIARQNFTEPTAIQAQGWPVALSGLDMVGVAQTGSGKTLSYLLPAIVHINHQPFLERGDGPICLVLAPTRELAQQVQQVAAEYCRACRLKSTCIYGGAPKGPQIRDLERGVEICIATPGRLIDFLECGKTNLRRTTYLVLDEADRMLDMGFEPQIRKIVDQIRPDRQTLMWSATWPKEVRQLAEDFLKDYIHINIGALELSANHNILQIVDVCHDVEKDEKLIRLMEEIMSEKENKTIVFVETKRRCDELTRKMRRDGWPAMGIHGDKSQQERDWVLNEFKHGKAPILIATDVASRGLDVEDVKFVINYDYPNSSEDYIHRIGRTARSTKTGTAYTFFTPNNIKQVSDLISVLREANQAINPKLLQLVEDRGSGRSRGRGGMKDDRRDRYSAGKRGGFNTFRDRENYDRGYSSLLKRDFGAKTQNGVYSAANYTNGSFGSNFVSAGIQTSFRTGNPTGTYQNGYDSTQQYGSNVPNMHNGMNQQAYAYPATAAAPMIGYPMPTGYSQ
Chain of UniProt Q04637 (Q04637 whole entry, looked up): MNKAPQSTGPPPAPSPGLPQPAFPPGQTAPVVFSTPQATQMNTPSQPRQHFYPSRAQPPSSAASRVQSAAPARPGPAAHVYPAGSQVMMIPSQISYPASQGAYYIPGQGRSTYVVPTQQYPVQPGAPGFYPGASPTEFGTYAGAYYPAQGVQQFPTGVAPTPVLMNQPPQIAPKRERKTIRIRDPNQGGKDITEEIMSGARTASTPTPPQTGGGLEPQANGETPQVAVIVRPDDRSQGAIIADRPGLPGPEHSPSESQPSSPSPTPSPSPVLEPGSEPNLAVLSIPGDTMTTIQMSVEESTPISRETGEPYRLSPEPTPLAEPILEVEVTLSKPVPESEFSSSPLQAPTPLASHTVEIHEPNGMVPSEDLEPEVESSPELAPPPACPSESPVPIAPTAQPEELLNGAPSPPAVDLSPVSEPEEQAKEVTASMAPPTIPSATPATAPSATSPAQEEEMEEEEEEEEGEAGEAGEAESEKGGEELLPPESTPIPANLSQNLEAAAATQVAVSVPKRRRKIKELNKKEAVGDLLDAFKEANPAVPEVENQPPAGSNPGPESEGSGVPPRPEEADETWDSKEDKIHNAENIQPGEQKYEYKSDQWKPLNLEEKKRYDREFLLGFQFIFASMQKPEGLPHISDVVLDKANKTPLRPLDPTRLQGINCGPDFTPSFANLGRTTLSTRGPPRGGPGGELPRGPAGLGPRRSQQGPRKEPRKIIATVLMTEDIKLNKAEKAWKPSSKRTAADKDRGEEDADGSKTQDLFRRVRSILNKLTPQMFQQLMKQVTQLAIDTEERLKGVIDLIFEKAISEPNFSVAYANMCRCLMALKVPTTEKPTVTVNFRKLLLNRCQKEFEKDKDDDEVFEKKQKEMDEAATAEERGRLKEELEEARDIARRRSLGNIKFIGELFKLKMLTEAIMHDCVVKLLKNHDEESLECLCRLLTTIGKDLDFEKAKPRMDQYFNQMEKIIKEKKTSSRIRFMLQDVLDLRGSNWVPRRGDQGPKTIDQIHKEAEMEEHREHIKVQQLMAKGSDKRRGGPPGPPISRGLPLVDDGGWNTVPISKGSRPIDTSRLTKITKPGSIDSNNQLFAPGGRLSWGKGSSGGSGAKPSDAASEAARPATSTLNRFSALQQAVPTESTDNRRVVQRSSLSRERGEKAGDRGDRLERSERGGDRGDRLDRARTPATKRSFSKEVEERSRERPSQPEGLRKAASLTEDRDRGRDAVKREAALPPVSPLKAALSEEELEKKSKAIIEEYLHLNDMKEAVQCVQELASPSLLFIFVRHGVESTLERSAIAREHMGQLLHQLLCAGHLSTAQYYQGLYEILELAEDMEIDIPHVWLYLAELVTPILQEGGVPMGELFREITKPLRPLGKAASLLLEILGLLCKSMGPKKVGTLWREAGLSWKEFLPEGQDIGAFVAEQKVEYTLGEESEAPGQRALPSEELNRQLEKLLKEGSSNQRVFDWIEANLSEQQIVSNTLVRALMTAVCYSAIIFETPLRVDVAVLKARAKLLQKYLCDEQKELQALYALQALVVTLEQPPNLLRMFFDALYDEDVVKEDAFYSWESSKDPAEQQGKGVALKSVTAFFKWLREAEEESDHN
Chain of UniProt O43237 (O43237 whole entry, looked up): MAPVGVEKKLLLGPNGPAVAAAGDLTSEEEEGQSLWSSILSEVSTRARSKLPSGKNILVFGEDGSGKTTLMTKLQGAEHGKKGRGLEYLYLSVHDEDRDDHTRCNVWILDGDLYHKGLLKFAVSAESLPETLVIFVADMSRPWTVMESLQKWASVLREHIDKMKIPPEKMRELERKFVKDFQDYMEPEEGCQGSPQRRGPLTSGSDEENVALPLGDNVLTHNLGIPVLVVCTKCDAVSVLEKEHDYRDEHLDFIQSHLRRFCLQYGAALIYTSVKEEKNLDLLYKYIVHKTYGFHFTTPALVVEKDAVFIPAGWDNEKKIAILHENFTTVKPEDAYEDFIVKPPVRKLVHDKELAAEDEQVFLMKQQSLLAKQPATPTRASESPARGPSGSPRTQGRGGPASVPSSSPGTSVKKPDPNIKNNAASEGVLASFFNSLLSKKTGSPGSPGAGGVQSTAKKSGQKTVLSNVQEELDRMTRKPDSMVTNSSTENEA
Chain of UniProt Q8NBA8 (Q8NBA8 whole entry, looked up): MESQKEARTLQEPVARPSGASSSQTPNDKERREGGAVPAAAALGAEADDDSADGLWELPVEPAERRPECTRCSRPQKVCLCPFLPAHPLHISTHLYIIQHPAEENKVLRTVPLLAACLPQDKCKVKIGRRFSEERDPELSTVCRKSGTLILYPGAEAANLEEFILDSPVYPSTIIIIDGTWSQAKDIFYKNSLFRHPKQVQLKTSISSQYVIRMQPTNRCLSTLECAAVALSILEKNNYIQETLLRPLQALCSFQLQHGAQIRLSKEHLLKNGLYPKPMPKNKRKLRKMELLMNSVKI
Chain of UniProt Q16531 (Q16531 whole entry, looked up): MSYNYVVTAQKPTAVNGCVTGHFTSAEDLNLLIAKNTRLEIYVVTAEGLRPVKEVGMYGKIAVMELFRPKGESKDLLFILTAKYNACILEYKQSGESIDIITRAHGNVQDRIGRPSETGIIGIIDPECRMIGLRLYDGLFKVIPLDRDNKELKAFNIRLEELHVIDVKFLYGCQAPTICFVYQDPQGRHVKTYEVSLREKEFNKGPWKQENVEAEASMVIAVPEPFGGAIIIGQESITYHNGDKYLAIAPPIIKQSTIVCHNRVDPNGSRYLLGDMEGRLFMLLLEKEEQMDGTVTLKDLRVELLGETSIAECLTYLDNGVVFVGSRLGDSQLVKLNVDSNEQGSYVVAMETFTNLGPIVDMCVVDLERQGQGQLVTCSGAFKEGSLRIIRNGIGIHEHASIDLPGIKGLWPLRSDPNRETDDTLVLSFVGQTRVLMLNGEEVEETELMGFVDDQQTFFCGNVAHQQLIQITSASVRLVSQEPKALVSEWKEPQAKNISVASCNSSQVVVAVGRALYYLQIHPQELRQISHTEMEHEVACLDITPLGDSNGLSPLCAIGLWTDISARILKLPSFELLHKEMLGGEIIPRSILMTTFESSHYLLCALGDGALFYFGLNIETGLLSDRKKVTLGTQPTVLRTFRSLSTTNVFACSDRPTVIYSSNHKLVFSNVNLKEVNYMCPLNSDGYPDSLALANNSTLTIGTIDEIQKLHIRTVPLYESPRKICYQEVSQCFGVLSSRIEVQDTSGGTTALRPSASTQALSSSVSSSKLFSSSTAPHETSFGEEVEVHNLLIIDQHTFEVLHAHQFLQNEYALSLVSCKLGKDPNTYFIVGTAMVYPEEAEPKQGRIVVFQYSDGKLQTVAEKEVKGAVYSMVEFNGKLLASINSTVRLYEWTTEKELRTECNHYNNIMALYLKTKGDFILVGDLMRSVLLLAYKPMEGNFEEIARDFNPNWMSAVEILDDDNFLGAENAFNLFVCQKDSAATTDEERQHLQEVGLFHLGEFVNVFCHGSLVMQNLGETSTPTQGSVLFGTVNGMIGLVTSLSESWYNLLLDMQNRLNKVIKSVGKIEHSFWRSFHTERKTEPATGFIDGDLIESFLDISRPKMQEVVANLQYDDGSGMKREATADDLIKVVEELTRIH
Chain of UniProt Q9NVR5 (Q9NVR5 whole entry, looked up): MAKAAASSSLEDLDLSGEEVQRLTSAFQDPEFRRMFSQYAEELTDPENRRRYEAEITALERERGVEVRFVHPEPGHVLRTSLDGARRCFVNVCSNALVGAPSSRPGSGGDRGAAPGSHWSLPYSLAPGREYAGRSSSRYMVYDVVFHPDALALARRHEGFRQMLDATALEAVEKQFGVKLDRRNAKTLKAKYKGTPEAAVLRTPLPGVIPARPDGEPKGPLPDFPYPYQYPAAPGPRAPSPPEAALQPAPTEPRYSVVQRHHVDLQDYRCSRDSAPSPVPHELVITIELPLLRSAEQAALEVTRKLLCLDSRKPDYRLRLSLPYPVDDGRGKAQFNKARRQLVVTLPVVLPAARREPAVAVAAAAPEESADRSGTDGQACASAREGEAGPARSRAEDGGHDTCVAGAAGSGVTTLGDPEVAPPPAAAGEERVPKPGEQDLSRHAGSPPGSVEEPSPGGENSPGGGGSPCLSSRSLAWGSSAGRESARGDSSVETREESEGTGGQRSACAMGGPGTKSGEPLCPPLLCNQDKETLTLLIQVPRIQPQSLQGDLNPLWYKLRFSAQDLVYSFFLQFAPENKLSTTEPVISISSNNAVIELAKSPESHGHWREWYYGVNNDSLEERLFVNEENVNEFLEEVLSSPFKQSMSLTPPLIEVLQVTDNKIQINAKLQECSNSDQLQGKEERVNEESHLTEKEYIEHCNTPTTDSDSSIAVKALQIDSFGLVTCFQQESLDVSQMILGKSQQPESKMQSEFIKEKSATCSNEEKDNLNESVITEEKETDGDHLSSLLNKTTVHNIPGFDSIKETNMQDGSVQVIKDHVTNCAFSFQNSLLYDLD

Target | log2 fold change [1] | log2 fold change [2] | log2 fold change [3] | log2 fold change [4] | log2 fold change [5] | log2 fold change [6] | log2 fold change [7] | log2 fold change [8] | log2 fold change [9] | log2 fold change [10]
DNAJC7 (UniProt Q99615) | -0.041 (inactive) | -0.012 (inactive) | -0.007 (inactive) | -0.014 (inactive) | -0.022 (inactive) | -0.117 (inactive) | 0.023 (inactive) | -0.034 (inactive) | -0.003 (inactive) | 0.04 (inactive)
ERLIN2 (UniProt O94905) | -0.089 (inactive) | 0.001 (inactive) | 0.058 (inactive) | 0.004 (inactive) | 0 (inactive) | -0.296 (active) | 0.035 (inactive) | 0.093 (inactive) | 0.021 (inactive) | 0.013 (inactive)
DCAF13 (UniProt Q9NV06) | -0.079 (inactive) | 0.019 (inactive) | 0.101 (inactive) | 0.077 (inactive) | 0.032 (inactive) | -0.078 (inactive) | 0.165 (inactive) | 0.263 (inactive) | 0.037 (inactive) | -0.33 (inactive)
DDX5 (UniProt P17844) | -0.114 (inactive) | 0.002 (inactive) | -0.358 (active) | -0.024 (inactive) | -0.189 (inactive) | -0.12 (inactive) | 0.069 (inactive) | 0.017 (inactive) | -0.067 (inactive) | 0.072 (inactive)
DBN1 isoform 3 (UniProt Q16643) | -0.06 (inactive) | 0.099 (inactive) | 0.061 (inactive) | 0.072 (inactive) | 0.151 (inactive) | 0.047 (inactive) | -0.02 (inactive) | -0.005 (inactive) | 0.05 (inactive) | -0.091 (inactive)
EEF1D isoform 2 (UniProt P29692) | -0.038 (inactive) | -0.039 (inactive) | 0.012 (inactive) | 0.026 (inactive) | -0.006 (inactive) | -0.051 (inactive) | 0.029 (inactive) | 0.065 (inactive) | 0.002 (inactive) | 0.039 (inactive)
ESS2 (UniProt Q96DF8) | 0.032 (inactive) | 0.025 (inactive) | 0.031 (inactive) | -0.009 (inactive) | 0.013 (inactive) | 0.002 (inactive) | 0.136 (inactive) | 0.056 (inactive) | 0.099 (inactive) | -0.021 (inactive)
EDEM2 (UniProt Q9BV94) | 0.181 (inactive) | -0.014 (inactive) | -0.062 (inactive) | -0.138 (inactive) | -0.009 (inactive) | -0.071 (inactive) | 0.065 (inactive) | -0.001 (inactive) | 0.009 (inactive) | 0.022 (inactive)
EHBP1L1 (UniProt Q8N3D4) | -0.044 (inactive) | -0.054 (inactive) | -0.077 (inactive) | 0.083 (inactive) | -0.001 (inactive) | -0.034 (inactive) | 0.05 (inactive) | 0.086 (inactive) | -0.049 (inactive) | 0.028 (inactive)
EIF4G1 isoform 8 (UniProt Q04637) | -0.124 (inactive) | -0.148 (inactive) | -0.3 (inactive) | 0.057 (inactive) | -0.053 (inactive) | -0.387 (inactive) | 0.046 (inactive) | 0.149 (inactive) | 0.096 (inactive) | 0.018 (inactive)
CTSZ (UniProt Q9UBR2) | 0.008 (inactive) | -0.02 (inactive) | 0.053 (inactive) | -0.062 (inactive) | 0 (inactive) | -0.395 (active) | 0.082 (inactive) | -0.076 (inactive) | 0.015 (inactive) | -0.036 (inactive)
CUEDC2 (UniProt Q9H467) | 0.035 (inactive) | -0.011 (inactive) | 0.003 (inactive) | -0.026 (inactive) | -0.056 (inactive) | -0.003 (inactive) | 0.198 (inactive) | -0.001 (inactive) | -0.015 (inactive) | -0.159 (inactive)
EIF2S3 (UniProt P41091) | -0.126 (inactive) | 0.021 (inactive) | -0.004 (inactive) | 0.061 (inactive) | 0.05 (inactive) | 0.052 (inactive) | 0.075 (inactive) | 0.077 (inactive) | 0.005 (inactive) | 0.195 (inactive)
EIF3J (UniProt O75822) | 0.118 (inactive) | -0.031 (inactive) | 0.035 (inactive) | 0.093 (inactive) | -0.031 (inactive) | -0.007 (inactive) | -0.079 (inactive) | -0.007 (inactive) | -0.019 (inactive) | -0.025 (inactive)
DYNC1LI2 (UniProt O43237) | 0.089 (inactive) | 0.083 (inactive) | 0.099 (inactive) | 0.124 (inactive) | 0.03 (inactive) | -0.067 (inactive) | 0.07 (inactive) | 0.146 (inactive) | 0.007 (inactive) | 0.094 (inactive)
EEF1G isoform 2 (UniProt P26641) | -0.02 (inactive) | -0.083 (inactive) | 0.044 (inactive) | 0.059 (inactive) | 0.006 (inactive) | -0.067 (inactive) | -0.024 (inactive) | 0.042 (inactive) | -0.015 (inactive) | 0.017 (inactive)
FAM207A (UniProt Q9NSI2) | -0.043 (inactive) | -0.082 (inactive) | 0.057 (inactive) | 0.123 (inactive) | -0.033 (inactive) | -0.066 (inactive) | 0.088 (inactive) | 0.024 (inactive) | 0.005 (inactive) | 0.038 (inactive)
DDB1 (UniProt Q16531) | 0.038 (inactive) | 0.026 (inactive) | 0.002 (inactive) | -0.053 (inactive) | -0.008 (inactive) | 0.071 (inactive) | -0.017 (inactive) | -0.03 (inactive) | 0.022 (inactive) | -0.001 (inactive)
DHX36 (UniProt Q9H2U1) | -0.053 (inactive) | 0.014 (inactive) | 0.001 (inactive) | 0.111 (inactive) | 0.009 (inactive) | -0.025 (inactive) | 0.056 (inactive) | 0.153 (inactive) | 0.031 (inactive) | -0.206 (inactive)
DCUN1D1 (UniProt Q96GG9) | 0.031 (inactive) | 0.016 (inactive) | -0.06 (inactive) | -0.047 (inactive) | -0.002 (inactive) | -0.061 (inactive) | -0.022 (inactive) | -0.035 (inactive) | 0.014 (inactive) | 0.018 (inactive)
DNAAF2 (UniProt Q9NVR5) | -0.02 (inactive) | -0.023 (inactive) | 0.014 (inactive) | 0.022 (inactive) | 0.013 (inactive) | -0.025 (inactive) | -0.054 (inactive) | -0.023 (inactive) | 0 (inactive) | -0.013 (inactive)
DNAH11 (UniProt Q96DT5) | 0.038 (inactive) | 0.103 (inactive) | 0.126 (inactive) | -0.285 (inactive) | 0.047 (inactive) | -0.001 (inactive) | 0.041 (inactive) | -0.019 (inactive) | -0.012 (inactive) | -0.137 (inactive)
EOGT (UniProt Q5NDL2) | -0.002 (inactive) | 0.005 (inactive) | 0.006 (inactive) | -0.036 (inactive) | 0.016 (inactive) | -0.024 (inactive) | 0.026 (inactive) | 0.075 (inactive) | 0.002 (inactive) | 0.003 (inactive)
EBNA1BP2 (UniProt Q99848) | -0.143 (inactive) | -0.013 (inactive) | 0.013 (inactive) | 0.27 (inactive) | 0.124 (inactive) | 0.213 (inactive) | -0.026 (inactive) | 0.439 (inactive) | 0.006 (inactive) | -1.4 (active)
DNTTIP2 (UniProt Q5QJE6) | -0.027 (inactive) | 0.045 (inactive) | -0.265 (inactive) | 0.089 (inactive) | 0.046 (inactive) | -0.234 (inactive) | 0.046 (inactive) | 0.266 (inactive) | -0.017 (inactive) | -0.975 (active)
DHRS7B (UniProt Q6IAN0) | 0.027 (inactive) | -0.017 (inactive) | -0.063 (inactive) | 0.23 (inactive) | 0.055 (inactive) | 0.115 (inactive) | -0.113 (inactive) | -0.055 (inactive) | -0.049 (inactive) | -0.003 (inactive)
DTWD2 (UniProt Q8NBA8) | 0.094 (inactive) | 0.001 (inactive) | 0.009 (inactive) | 0.092 (inactive) | -0.07 (inactive) | -0.179 (inactive) | 0.003 (inactive) | 0.082 (inactive) | 0.031 (inactive) | -0.004 (inactive)
EIF4E isoform 2 (UniProt P06730) | 0.066 (inactive) | 0.089 (inactive) | 0.308 (inactive) | -0.071 (inactive) | -0.016 (inactive) | 0.114 (inactive) | 0.012 (inactive) | -0.057 (inactive) | -0.024 (inactive) | 0.027 (inactive)
EXOC2 (UniProt Q96KP1) | -0.092 (inactive) | -0.018 (inactive) | -0.048 (inactive) | 0.08 (inactive) | -0.052 (inactive) | -0.43 (active) | 0.027 (inactive) | 0.172 (inactive) | -0.216 (inactive) | 0.007 (inactive)
